{"source": "paper PMC11062922", "about": "(Nature Chemical Biology, 2023)", "key": {"CDC42": {"system": "CDC42", "set-up": "species or system human, MV4-11 + K-562 + COLO205 + SK-N-BE2 + OVCAR-8", "details": "read-out: apparent Kd; compound concentrations:100 nM and 1000 nM (sheet 'Samples'); n = 1"}, "FLT3": {"system": "FLT3", "set-up": "species or system human, MV4-11 + K-562 + COLO205 + SK-N-BE2 + OVCAR-8", "details": "read-out: apparent Kd; compound concentrations:100 nM and 1000 nM (sheet 'Samples'); n = 1"}, "GSK3A": {"system": "GSK3A", "set-up": "species or system human, MV4-11 + K-562 + COLO205 + SK-N-BE2 + OVCAR-8", "details": "read-out: apparent Kd, n = 1"}, "LIMK2": {"system": "LIMK2", "set-up": "species or system human, MV4-11 + K-562 + COLO205 + SK-N-BE2 + OVCAR-8", "details": "read-out: apparent Kd; compound concentrations:100 nM and 1000 nM (sheet 'Samples'); n = 1"}, "CDK16": {"system": "CDK16", "set-up": "species or system human, MV4-11 + K-562 + COLO205 + SK-N-BE2 + OVCAR-8", "details": "read-out: apparent Kd, n = 1"}, "CDK17": {"system": "CDK17", "set-up": "species or system human, MV4-11 + K-562 + COLO205 + SK-N-BE2 + OVCAR-8", "details": "read-out: apparent Kd; compound concentrations:100 nM and 1000 nM (sheet 'Samples'); n = 1"}, "CDK6": {"system": "CDK6", "set-up": "species or system human, MV4-11 + K-562 + COLO205 + SK-N-BE2 + OVCAR-8", "details": "read-out: apparent Kd; compound concentrations:100 nM and 1000 nM (sheet 'Samples'); n = 1"}, "CDK7": {"system": "CDK7", "set-up": "species or system human, MV4-11 + K-562 + COLO205 + SK-N-BE2 + OVCAR-8", "details": "read-out: apparent Kd; compound concentrations:100 nM and 1000 nM (sheet 'Samples'); n = 1"}, "CDK9": {"system": "CDK9", "set-up": "species or system human, MV4-11 + K-562 + COLO205 + SK-N-BE2 + OVCAR-8", "details": "read-out: apparent Kd; compound concentrations:100 nM and 1000 nM (sheet 'Samples'); n = 1"}, "CDKL5": {"system": "CDKL5", "set-up": "species or system human, MV4-11 + K-562 + COLO205 + SK-N-BE2 + OVCAR-8", "details": "read-out: apparent Kd; compound concentrations:100 nM and 1000 nM (sheet 'Samples'); n = 1"}, "EPHB2": {"system": "EPHB2", "set-up": "species or system human, MV4-11 + K-562 + COLO205 + SK-N-BE2 + OVCAR-8", "details": "read-out: apparent Kd; compound concentrations:100 nM and 1000 nM (sheet 'Samples'); n = 1"}, "ERCC2": {"system": "ERCC2", "set-up": "species or system human, MV4-11 + K-562 + COLO205 + SK-N-BE2 + OVCAR-8", "details": "read-out: apparent Kd; compound concentrations:100 nM and 1000 nM (sheet 'Samples'); n = 1"}, "FER": {"system": "FER", "set-up": "species or system human, MV4-11 + K-562 + COLO205 + SK-N-BE2 + OVCAR-8", "details": "read-out: apparent Kd; compound concentrations:100 nM and 1000 nM (sheet 'Samples'); n = 1"}, "GSK3B": {"system": "GSK3B", "set-up": "species or system human, MV4-11 + K-562 + COLO205 + SK-N-BE2 + OVCAR-8", "details": "read-out: apparent Kd, n = 1"}, "ICK": {"system": "ICK", "set-up": "species or system human, MV4-11 + K-562 + COLO205 + SK-N-BE2 + OVCAR-8", "details": "read-out: apparent Kd; compound concentrations:100 nM and 1000 nM (sheet 'Samples'); n = 1"}, "MAPK7": {"system": "MAPK7", "set-up": "species or system human, MV4-11 + K-562 + COLO205 + SK-N-BE2 + OVCAR-8", "details": "read-out: apparent Kd; compound concentrations:100 nM and 1000 nM (sheet 'Samples'); n = 1"}, "NQO2": {"system": "NQO2", "set-up": "species or system human, MV4-11 + K-562 + COLO205 + SK-N-BE2 + OVCAR-8", "details": "read-out: apparent Kd, n = 1"}, "PDGFRB": {"system": "PDGFRB", "set-up": "species or system human, MV4-11 + K-562 + COLO205 + SK-N-BE2 + OVCAR-8", "details": "read-out: apparent Kd; compound concentrations:100 nM and 1000 nM (sheet 'Samples'); n = 1"}, "TNK1": {"system": "TNK1", "set-up": "species or system human, MV4-11 + K-562 + COLO205 + SK-N-BE2 + OVCAR-8", "details": "read-out: apparent Kd; compound concentrations:100 nM and 1000 nM (sheet 'Samples'); n = 1"}, "TNK2": {"system": "TNK2", "set-up": "species or system human, MV4-11 + K-562 + COLO205 + SK-N-BE2 + OVCAR-8", "details": "read-out: apparent Kd; compound concentrations:100 nM and 1000 nM (sheet 'Samples'); n = 1"}, "DJA1": {"system": "T1, DJA1", "T1 construct": "gene DNAJA1", "set-up": "species or system human, MV4-11 + K-562 + COLO205 + SK-N-BE2 + OVCAR-8", "details": "read-out: apparent Kd; compound concentrations: 100 nM and 1000 nM (sheet 'Samples'), CATDS: 0.17087221308304101; n = 1"}, "PDXK": {"system": "PDXK", "set-up": "species or system human, MV4-11 + K-562 + COLO205 + SK-N-BE2 + OVCAR-8", "details": "read-out: apparent Kd; compound concentrations: 100 nM and 1000 nM (sheet 'Samples'), CATDS: 0.14245217988019501; n = 1"}, "CDK2": {"system": "CDK2", "set-up": "species or system human, MV4-11 + K-562 + COLO205 + SK-N-BE2 + OVCAR-8", "details": "read-out: apparent Kd; compound concentrations:100 nM and 1000 nM (sheet 'Samples'); n = 1"}, "CSNK2A1;CSNK2A3": {"system": "CSNK2A1;CSNK2A3", "set-up": "species or system human, MV4-11 + K-562 + COLO205 + SK-N-BE2 + OVCAR-8", "details": "read-out: apparent Kd; compound concentrations:100 nM and 1000 nM (sheet 'Samples'); n = 1"}, "CSNK2A2": {"system": "CSNK2A2", "set-up": "species or system human, MV4-11 + K-562 + COLO205 + SK-N-BE2 + OVCAR-8", "details": "read-out: apparent Kd; compound concentrations:100 nM and 1000 nM (sheet 'Samples'); n = 1"}, "MYLK3": {"system": "MYLK3", "set-up": "species or system human, MV4-11 + K-562 + COLO205 + SK-N-BE2 + OVCAR-8", "details": "read-out: apparent Kd; compound concentrations:100 nM and 1000 nM (sheet 'Samples'); n = 1"}, "Q6ZSR9": {"biological_target": "Q6ZSR9 (human, UniProt Q6ZSR9)", "sequence (Q6ZSR9 whole entry, looked up)": "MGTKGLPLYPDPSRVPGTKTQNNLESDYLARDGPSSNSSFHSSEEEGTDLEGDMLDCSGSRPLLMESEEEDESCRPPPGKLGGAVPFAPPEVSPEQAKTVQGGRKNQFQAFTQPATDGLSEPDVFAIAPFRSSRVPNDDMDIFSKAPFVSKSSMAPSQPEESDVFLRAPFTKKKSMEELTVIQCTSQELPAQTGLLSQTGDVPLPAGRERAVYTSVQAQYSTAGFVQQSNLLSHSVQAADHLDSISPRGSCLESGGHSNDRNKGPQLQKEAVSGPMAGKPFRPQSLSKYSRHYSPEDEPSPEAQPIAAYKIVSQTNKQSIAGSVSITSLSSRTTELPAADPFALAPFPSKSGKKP", "set-up": "species or system MV4-11 + K-562 + COLO205 + SK-N-BE2 + OVCAR-8", "details": "read-out: apparent Kd; compound concentrations:100 nM and 1000 nM (sheet 'Samples'); n = 1"}, "TTK": {"system": "TTK", "set-up": "species or system human, MV4-11 + K-562 + COLO205 + SK-N-BE2 + OVCAR-8", "details": "read-out: apparent Kd; compound concentrations:100 nM and 1000 nM (sheet 'Samples'); n = 1"}, "[1]": {"details": "compound concentrations:100 nM and 1000 nM (sheet 'Samples')"}}, "note": "Like-named read-outs stand apart in the source and are kept apart here."}
{"compound": "CC(=O)Nc1n[nH]c2ncc(-c3ccccc3)cc12", "note": "[SB-548492]", "values": [{"measurement": "potency estimated from few doses", "setting": "CDC42", "result": 1850, "unit": "nM"}, {"measurement": "potency estimated from few doses", "setting": "FLT3", "result": 1040, "unit": "nM"}, {"measurement": "potency estimated from few doses", "setting": "GSK3A; [1]", "result": 748, "unit": "nM"}, {"measurement": "potency estimated from few doses", "setting": "LIMK2", "result": 1150, "unit": "nM"}]}
{"compound": "CN1CCC(C(=O)Nc2n[nH]c3nc(-c4ccc(O)cc4)c(Br)cc23)CC1.O=C(O)/C=C\\C(=O)O", "note": "[SB-732881-H]", "values": [{"measurement": "potency estimated from few doses", "setting": "CDK16; [1]", "result": 531, "unit": "nM"}, {"measurement": "potency estimated from few doses", "setting": "CDK17", "result": 459, "unit": "nM"}, {"measurement": "potency estimated from few doses", "setting": "CDK6", "result": 786, "unit": "nM"}, {"measurement": "potency estimated from few doses", "setting": "CDK7", "result": 732, "unit": "nM"}, {"measurement": "potency estimated from few doses", "setting": "CDK9", "result": 234, "unit": "nM"}, {"measurement": "potency estimated from few doses", "setting": "CDKL5", "result": 21, "unit": "nM"}, {"measurement": "potency estimated from few doses", "setting": "EPHB2", "result": 1100, "unit": "nM"}, {"measurement": "potency estimated from few doses", "setting": "ERCC2", "result": 985, "unit": "nM"}, {"measurement": "potency estimated from few doses", "setting": "FER", "result": 1270, "unit": "nM"}, {"measurement": "potency estimated from few doses", "setting": "GSK3A; [1]", "result": 2.51, "unit": "nM"}, {"measurement": "potency estimated from few doses", "setting": "GSK3B; [1]", "result": 8.66, "unit": "nM"}, {"measurement": "potency estimated from few doses", "setting": "ICK", "result": 1160, "unit": "nM"}, {"measurement": "potency estimated from few doses", "setting": "MAPK7", "result": 1760, "unit": "nM"}, {"measurement": "potency estimated from few doses", "setting": "NQO2; [1]", "result": 1590, "unit": "nM"}, {"measurement": "potency estimated from few doses", "setting": "PDGFRB", "result": 1730, "unit": "nM"}, {"measurement": "potency estimated from few doses", "setting": "TNK1", "result": 744, "unit": "nM"}, {"measurement": "potency estimated from few doses", "setting": "TNK2", "result": 964, "unit": "nM"}]}
{"compound": "Cn1cc(C2=C(c3cccc(Br)c3)C(=O)NC2=O)c2ccccc21", "note": "[RO0317625-000]", "values": [{"measurement": "potency estimated from few doses", "setting": "CDK16; compound concentrations: 100 nM and 1000 nM (sheet 'Samples'), CATDS: 0.11881037811930099", "result": 2310, "unit": "nM"}, {"measurement": "potency estimated from few doses", "setting": "DJA1", "result": 881, "unit": "nM"}, {"measurement": "potency estimated from few doses", "setting": "GSK3A; compound concentrations: 100 nM and 1000 nM (sheet 'Samples'), CATDS: 0.21400406250920001", "result": 574, "unit": "nM"}, {"measurement": "potency estimated from few doses", "setting": "GSK3B; compound concentrations: 100 nM and 1000 nM (sheet 'Samples'), CATDS: 0.248828524546996", "result": 447, "unit": "nM"}, {"measurement": "potency estimated from few doses", "setting": "NQO2; compound concentrations: 100 nM and 1000 nM (sheet 'Samples'), CATDS: 0.16613061012500299", "result": 935, "unit": "nM"}, {"measurement": "potency estimated from few doses", "setting": "PDXK", "result": 1340, "unit": "nM"}]}
{"compound": "NS(=O)(=O)c1ccc(N/N=C2\\C(=O)Nc3ccc(C(=O)NCc4ccncc4)cc32)cc1", "note": "[GSK300657X]", "values": [{"measurement": "potency estimated from few doses", "setting": "CDK16; [1]", "result": 486, "unit": "nM"}, {"measurement": "potency estimated from few doses", "setting": "CDK17", "result": 957, "unit": "nM"}, {"measurement": "potency estimated from few doses", "setting": "CDK2", "result": 567, "unit": "nM"}, {"measurement": "potency estimated from few doses", "setting": "CSNK2A1;CSNK2A3", "result": 1460, "unit": "nM"}, {"measurement": "potency estimated from few doses", "setting": "CSNK2A2", "result": 771, "unit": "nM"}, {"measurement": "potency estimated from few doses", "setting": "ERCC2", "result": 2250, "unit": "nM"}, {"measurement": "potency estimated from few doses", "setting": "MYLK3", "result": 1620, "unit": "nM"}, {"measurement": "potency estimated from few doses", "setting": "Q6ZSR9", "result": 2140, "unit": "nM"}, {"measurement": "potency estimated from few doses", "setting": "TTK", "result": 2100, "unit": "nM"}]}
